In PubChem BioAssay (EPA / NIEHS) one finds outcome and AC50 data, which are given here for 13 compounds.

Records with an inconclusive call do not appear. Calls of active or inactive are those of the source. Rule for the calls: active = hit-call score of the fitted dose curve at least 0.9, where 1 is the maximum; inconclusive = response in the unintended direction; inactive = score below 0.9.

This test is described as follows: IUF_NPC5_oligodendrocyte_differentiation_120hr: Leibniz Research Institute for Environmental Medicine (IUF) 120-hour Oligodendrocyte Differentiation Assay (NPC5) (AID 2284304).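 Note: share of O4-positive cells among Hoechst nuclei found by CNN image analysis.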 Here is the method:
IUF_NPC2-5 is a cell-based, multiplexed assay that uses hNPC, a human primary neural progenitor cells, with measurements taken at 72 or 120 hours after chemical dosing in a 96-well plate. Human neural progenitor cells (hNPC) are generated from human fetal brain cortex at gestational week (GW) 16-19. In the neural progenitor cell migration and differentiation assay (NPC2-5), hNPCs grown as spheres are plated on an extracellular matrix and migrate and differentiate out of the sphere core. The processes radial glia migration, neuronal and oligodendrocyte migration as well as neuronal differentiation, neuronal morphology and oligodendrocyte differentiation are studied using automated phase contrast imaging and automated fluorescence imaging in combination with high content image analysis. In parallel, the cell viability is assessed using an alamar blue viability assay and the cytotoxicity using a lactate dehydrogenase dependent membrane integrity assay.IUF_NPC5_oligodendrocyte_differentiation_120hr is one of 12 assay components measured from the IUF_NPC2-5 assay. Oligodendrocyte differentiation at 120 hr is determined as the number of all O4-positive cells in percent of the number of Hoechst-positive nuclei in the total neurosphere migration area (see IUF_NPC2a_ glia_migration_120hr) after 120 hr of migration/differentiation. Oligodendrocytes are automatically identified using a convolutional neural network (CNN) that was trained using manually annotated images of differentiated oligodendrocytes.Data from the IUF_NPC5_oligodendrocyte_differentiation_120hr component was analyzed at the endpoint IUF_NPC5_oligodendrocyte_differentiation_120hr in the positive analysis fitting direction relative to DMSO as the negative control and baseline of activity. Using a type of differentiation reporter, loss-of-signal activity can be used to understand developmental effects.
Culture protocol: After the cell expansion period the cells are cultured for up to four weeks in which they are passaged every week as described in 3.6. Between one to three days after passaging spheres at a size of 0.3 mm are picked for the test method. For the assessment of neural progenitor cell migration and differentiation, the spheres are plated on poly-D-lysine/laminin coated 96-well flat bottom plates in differentiation medium (N2) to initiate migration and differentiation. Thereby one 0.3 mm big sphere is plated in the middle of a well. The differentiation medium consists of DMEM and Ham's F12 at a ratio of 3 to 1 supplemented with 1% N2 and 1% penicillin and streptomycin. Within 5 days NPCs radially migrate out of the sphere core and differentiate into radial glia cells (nestin positive), neurons (TUBB3 positive), oligodendrocytes (O4 positive) and astrocytes (GFAP positive). Cultivation during the test method is performed at 37C and 5% CO2 at a ph of 7.2-7.6.Exposure: 0.3 mm big hNPC are plated in the already prepared test conditions. Exposure starts at day 0 of differentiation and is continued over five days of differentiation until the experiment is terminated. Cells are fed with fresh medium at day 3 of differentiation. Therefore, half of the test condition solution (e.g. solvent control or compound dilution) is replaced by freshly prepared test condition solution.Test Method: Migration distance and cytotoxicity is determined after 72 hours based on brightfield images of each well. The assay is terminated by the assessment of cell viability and cytotoxicity as well as cell fixation after 120 h. Immunocytochemistry is performed for Hoechst positive nuclei, TUBB3 positive neurons and O4 positive oligodendrocytes. On the ICC images, migration after 120 hours, neuronal and oligodendrocyte number, neuronal morphology and neuron/oligodendrocyte specific migration is assessed. immunocytochemical staining (ICC) generates an image for each sphere. […]
`C=C(C)CN(CC)c1c([N+](=O)[O-])cc(C(F)(F)F)cc1[N+](=O)[O-]`: the result was inactive.

For the compound `N#CN=C1SCCN1Cc1ccc(Cl)nc1`, the compound was called inactive.

Regarding `CCSC(=O)N1CCCCCC1`, the call was inactive.

With `Cc1c(COC(=O)[C@@H]2[C@H](/C=C(\Cl)C(F)(F)F)C2(C)C)cccc1-c1ccccc1`, the AC50 – broadly, the midpoint of the concentration-response curve, whichever way the signal moves – is 1.25 µM (active).

As for `O=C(Nc1ccccc1-c1ccc(Cl)cc1)c1cccnc1Cl`, the outcome was inactive.

As for `COC(=O)N(C(=O)N1CO[C@@]2(C(=O)OC)Cc3cc(Cl)ccc3C2=N1)c1ccc(OC(F)(F)F)cc1`, the AC50 was 1.99 µM (active).

Regarding `CCNC(=O)NC(=O)C(C#N)=NOC`, the call was inactive.

Turning to `CC1(C)C(C=C(Cl)Cl)C1C(=O)OC(C#N)c1cccc(Oc2ccccc2)c1` (stereo not drawn), the result was inactive.

As for `CN/C(=N\[N+](=O)[O-])NCc1cnc(Cl)s1`, the compound was called inactive.

Regarding `COP(=S)(OC)SCn1nnc2ccccc2c1=O`, the compound was called inactive.

As for `CO/N=C(/C1=NOCCO1)c1ccccc1Oc1ncnc(Oc2ccccc2Cl)c1F`, the compound was classed as inactive.

For the compound `CC(C)(C)C(=O)C(Oc1ccc(Cl)cc1)n1cncn1` (stereo not drawn), the compound was called inactive.

Regarding `CS(=O)(=O)c1cc(C(F)(F)F)ccc1C(=O)c1cnoc1C1CC1`, the result was inactive.
